MCF10A rereplic: induces DNA re-replication in MCF 10a normal breast cells | AID 624296 | MCF 10A DNA re-replication, Hoechst nuclear intensity, 48 h | Potency, µM (doses to about 46.1 µM), inactives show at the highest dose activity, positive = re-replication, actives largely listed as activators | 2.9% of 350,000 active; further: % of control where 0% means no effect; nearly all actives have a fitted effect of over 50% in size
HT1080 IDH1KD tx: kills HT-1080 cells with IDH1 knockdown. AID 686971. 2% of 360,000 active. Potency, µM (titrated, usually from 46.1 µM), without a hit: at the highest dose activity, negative = toxicity, actives largely listed as cytotoxic. HT-1080 IDH1 knockdown viability, ATP luminescence, 48 h;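 further: 0% = DMSO wells and -100% = cell-free medium wells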
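Luminescent ATP read-out (CellTiter-Glo, 10 min at room temperature) after 48 h compound exposure at 37 °C gave viability of IDH1-knockdown HT-1080 cells. Activity was normalised to DMSO and cell-free wells, then fitted as concentration-response curves.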
KB-V1 cytotox: kills drug-selected multidrug resistant KB-V1 cells | KB-V1 MDR cells viability, CellTiter-Glo, 72 h | Potency, µM (highest dose often 46.1 µM), usual class: cytotoxic | 3.4% of 400,000 active | AID 1347076; further: on the % scale 0 is the no-effect control and ±100 the full control effect; nearly all actives have a fitted effect of over 60% in size
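KB-V1 MDR subline cells in DMEM (phenol-red free, 10% FBS) exposed to compounds in qHTS concentration series for 72 h at 37 degrees C. Viability read by CellTiter-Glo luminescence; concentration-effect curves fitted after normalization and correction.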
SW480 rerep: DNA re-replication induction in SW480 cells; Potency, µM (top dose mostly 46.1 µM), inactives show top-dose re-replication activation, most hits filed as activators; SW480 DNA re-replication, Hoechst DNA content imaging, 48 h; 1.8% of 340,000 active; further: % of control where 0% means no effect; nearly all actives have a fitted effect of over 55% in size
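Image-based read-out: total Hoechst fluorescence of nuclei (405 nm excitation, 500-530 nm emission), with hits raising the fraction of high-intensity nuclei. SW480 colon cells incubated 48 hr with compounds at 37 C.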
KB-3-1 tox: kills parental KB-3-1 adenocarcinoma cells. 1.4% of 400,000 active. AID 1347075. KB-3-1 viability, CellTiter-Glo ATP luminescence, 72 h. Potency, µM (top dose mostly 46.1 µM), most hits filed as cytotoxic; further: on the % scale 0 is the no-effect control and ±100 the full control effect; nearly all actives have a fitted effect of over 60% in size
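Viability of parental KB-3-1 cells, measured by CellTiter-Glo luminescence, followed a 72 h incubation at 37 °C with pinned compounds in phenol-red-free DMEM containing 10% FBS.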
HT1080-NT tox: kills 2HG-producing HT-1080-NT fibrosarcoma cells | Potency, µM (series often up to 46.1 µM), for inactives: at the top dose activity, negative = less viability, most hits filed as cytotoxic | HT-1080-NT fibrosarcoma viability, CellTiter-Glo ATP luminescence, 48 h | AID 686970 | 1.6% of 360,000 active;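 further: NT is the 2HG producing partner of a matched IDH1 knockdown line; 0% = DMSO-treated cells and -100% = media-only wells without cells; nearly all actives have a fitted effect of over 55% in size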
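750 cells/well, RPMI + 5% FBS; 2 h settle, compound pin-transfer, 48 h at 37 degrees C. CellTiter-Glo 10 min RT, luminescence. Normalized to DMSO and media-only wells.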
Active calls of the source: *; i = inactive; ? = inconclusive; · = no result shown; ! = not confirmed by another sample; [ ] = dose if it differs, or a comment. Compounds with a hit are over-represented: about 8% of the library has one in this group of screens. The call rests on the fitted dose curve; in most records, active means well fitted curve in the direction sought with a large enough effect; inconclusive means small, poorly fitted or top-dose-only effect, or another doubt; inactive means no such curve, though single readings can be large; an effect the other way counts as inactive or inconclusive. Potency means the concentration at half of the fitted maximal effect.

SMILES	MCF10A rereplic	HT1080 IDH1KD tx	KB-V1 cytotox	SW480 rerep	KB-3-1 tox	HT1080-NT tox
Cc1ccc(NC(=O)/C(C#N)=C(\N)C(Cl)(Cl)Cl)nc1	18µM*	?	?	8%	18µM*	?
COc1ccc(S(=O)(=O)NCC(=O)Nc2ccc3c(c2)OCCO3)cc1OC	1%	-4%	i	5%	i	-1%
CC1CC(C)CN(CC(=O)N2CCCc3c2c(=O)oc2ccc(OCc4ccccc4)cc32)C1 (centres undefined)	?	?	i	20%	?	?
CSc1ccc(Cn2c(C)c(C(=O)NCc3ccc(Cl)c(Cl)c3)sc2=O)cc1	·	-14%	16µM*	·	15µM*	-25%
CCOc1ccccc1NC(=O)CCc1c(C)nc2c(c(C)nn2-c2ccccc2)c1C	·	·	i	·	i	·
COc1ccc(CN2C(=O)C(C)Nc3ncnc(N4CCOCC4)c32)cc1 (centres undefined)	?	15µM*	18µM*	?	?	?
O=c1[nH]c(C2CCN(S(=O)(=O)c3cccc(C(F)(F)F)c3)CC2)nc2c1nnn2Cc1cccc(F)c1	?	21µM*	?	4%	?	21µM*
FC(F)Oc1ccc(-c2csc(=Nc3cccnc3)n2CC2CCCO2)cc1 (centres undefined)	?	-25%	i	1%	i	-4%
CC(C)Nc1nc(-c2cccnc2)nc(-c2ccccc2)c1C#N	23%	-4%	i	-4%	i	0%
Cc1ccc(Nc2nnc(-c3ccc(C)c(S(=O)(=O)N4CCOCC4)c3)c3ccccc23)cc1	·	·	i	·	i	·
Cc1ccccc1N1C(=O)[C@@H]2Cc3ccccc3CN2C1=O	7%	-6%	16µM*	-6%	i	-11%
Cc1nn(-c2ccccc2)c(Cl)c1/C=N/NC(=O)c1ccco1	11%	-6%	i	-1%	?	0%
CC(=O)N1CCN(S(=O)(=O)c2cccc(C(=O)OCC(=O)N(Cc3ccccc3)C(C)(C)C)c2)CC1	7.3µM*	3%	i	-9%	i	0%
Cn1cc(/C=N/NC(=O)c2cccc([N+](=O)[O-])c2)c2ccccc21	9%	?	i	0%	i	?
COc1ccc(NC(=O)c2cc(SC)ccc2Cl)cc1	23%	-25%	15µM*	5%	i	-11%
CCOc1ccccc1CNc1nc2nc(C)c(CC(=O)OC)c(=O)n2[nH]1	·	·	?	·	i	·
COC(=O)C1CCC(=O)N1C(c1ccc(OC)cc1)c1cc(OC)c(OC)c(OC)c1 (centres undefined)	1.3µM*	?	7.3µM*	0.73µM*	0.82µM*	1.2µM*
CC1(C)C2CCC1(CS(=O)(=O)NCc1ccc(Cl)cc1Cl)C(=O)C2 (centres undefined)	?	-14%	10µM*	-24%	?	-19%
CN1N=C2c3ccccc3CCCC2C1c1ccc(F)cc1 (centres undefined)	?	-17%	i	21µM*	i	-16%
Cn1cc(CN2CCN(c3ccc(Cl)cn3)CC2)c(-c2ccccc2F)n1	9%	4%	i	-4%	i	4%
CCN(CC)c1ccc(C(=O)OCC(=O)Nc2cccc(S(=O)(=O)NC3=NCCCCC3)c2)cc1	?	9%	21µM*	23%	?	2%
CC(C)C(=O)Nc1cccc(-c2cnc3ccccc3n2)c1	-5%	-5%	13µM*	4%	i	13%
COC1=CC(=O)CC(C)C12Oc1c(Cl)c(OC)cc(OC)c1C2=O (centres undefined)	?	?	?	23µM*!	?	?
COc1cccc(-c2nc(CS(=O)(=O)CC(=O)NCc3cccc(Cl)c3)c(C)o2)c1	·	·	i	·	i	·
NS(=O)(=O)c1ccc(N=Nc2nc3[nH]cnc(=S)c3[nH]2)cc1	·	·	1.2µM*	·	1.2µM*	·
SMILES	MCF10A rereplic	HT1080 IDH1KD tx	KB-V1 cytotox	SW480 rerep	KB-3-1 tox	HT1080-NT tox
Cc1[nH]n(-c2ccc([N+](=O)[O-])cc2)c(=O)c1C=NCCc1c(C)[nH]c2ccccc12	6%	-23%	16µM*	·	i	-23%
CC(=O)Oc1c(S(=O)(=O)c2ccc(C)cc2)c(C)nn1C(C)(C)C	?	-3%	?	?	?	-21%
Cn1c2ccccc2c2cc(/C=N/NC(=O)c3ccccc3F)ccc21	?	18µM*	i	?	i	?
Cc1ccc(C2NC(=O)c3ccccc3N2)s1 (centres undefined)	?	15µM*	7.3µM*	21µM*	4.6µM*	?
COc1ccccc1NC(=O)N1CCC(CN2CCc3ccccc3C2)CC1	·	·	i	·	i	·
Cc1c(NC(=O)c2ccc(Cl)cc2)cc(C(C)C)c(O)c1S(=O)(=O)c1ccccc1	·	·	i	·	i	·
Cc1ccc(-c2nnn3c2nc(Cl)c2ccccc23)cc1	4.1µM*	0%	i	?	i	-7%
CCC(=O)NC(=S)Nc1cccc(Cl)c1N1CCCCC1	?	5.6µM*	i	11µM*	?	4.5µM*
N=c1c2c(-c3ccccc3)c(-c3ccccc3)n(Cc3ccco3)c2ncn1CCCN1CCOCC1	?	13µM*	21µM*	?	21µM*	?
COC(=O)c1c(NC(=O)CN2CCC3(O)CCCCC3C2c2ccc(F)cc2)sc(C)c1C (centres undefined)	?	-8%	16µM*	?	i	-4%
COc1ccc(N2CCN(CCCNC(=O)C3(S(=O)(=O)c4ccc(Cl)cc4)CC3)CC2)cc1	8%	5%	9.2µM*	-3%	i	2%
O=S(=O)(c1ccccc1)c1nnn2c1nc(NC1CCCCCC1)c1sccc12	·	·	i	·	i	·
COC(=O)[C@]12CCCCC=C1N(Cc1cccc3ccccc13)C(=O)[C@H](CC(=O)NCc1cccc(C(F)(F)F)c1)C2	·	?	9.2µM*	·	?	?
Cc1ccc(NC(=O)C2CCCN2C(=O)Oc2ccccc2)cc1C (centres undefined)	5%	-3%	15µM*	-1%	i	-1%
Cc1ccc(OCCOC(=O)c2cc(S(=O)(=O)N3CCCCC3)ccc2N2CCOCC2)cc1	13%	?	2.9µM*	?	4.6µM*	-1%
COc1ccc2oc(-c3ccccc3[N+](=O)[O-])cc(=O)c2c1	6.5µM*	6.5µM*	5.8µM*	8.2µM*	?	8.2µM*
CCCCCC1CCNCC1	·	·	i	·	i	·
CC1CCN(S(=O)(=O)c2ccc3[nH]cc(C(=O)NCc4ccc(F)cc4)c(=O)c3c2)CC1	·	·	i	·	i	·
CCOc1cc(/C=C2\N=C(SC(C)C(N)=O)N(c3ccc(OC(F)F)cc3)C2=O)ccc1O (centres undefined)	10µM*	?	i	18µM*	i	?
Cc1cc(C)nc(NC(=O)c2ccc([N+](=O)[O-])o2)n1	13µM*	-20%	i	8.2µM*	i	-3%
O=C(O)c1[nH]n(-c2ccc(S(=O)(=O)O)cc2)c(=O)c1N=Nc1ccc(S(=O)(=O)O)cc1	·	·	i	·	i	·
CCc1cc(=O)oc2c(CN3CCCC3)c(O)c(Cl)cc12	?	-4%	i	10%	i	6%
C(/Oc1ccccc1)=C1\Nn2c(nnc2-c2cc(-c3ccccc3)n[nH]2)S1	·	·	i	·	?	·

Screening results: PubChem, National Center for Advancing Translational Sciences (NCATS)
